# Unmarked numbers belong to inactive results. No rule for the calls is given here.
# Tested on: Phorbol Ester
# Assay: CYP450 and receptor off-target profile – biochemical, Ricerca HitProfilingScreen, selectivity assay for S1P4 agonist project, late-stage follow-up (AID 504400)
# Conditions: Ricerca radioligand binding/enzyme panel plus CYP450, at 10 µM, hits give high values
structure (smiles),measurement,value
Clc1ccc(OCCOc2ccc(Br)nc2Br)c(Cl)c1,inhibition,4%
